# In the library only some 2.7% were active in any assay of this set; here they are far more common.
# FAS TE block = inhibitors of human fatty acid synthase thioesterase domain | recombinant FAS-TE, OMFH fluorogenic substrate, fluorescence endpoint | inhibition, % at 15 µM | actives 0.67% (n = 360,000) | P49327 | AID 602261;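 active = compounds whose normalised, plate-corrected inhibition of enzyme fluorescence in the single-dose primary screen is 50% or more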;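 note: 0% = DMSO with enzyme and 100% = substrate without enzyme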
# proKLK7 act = activators of human kallikrein-7 zymogen; purified proKLK7, EDANS-DABCYL substrate fluorescence; 100% is mature enzyme control, 0% vehicle; AID 652039; actives 0.9% (n = 370,000); P49862; activation, % at 7 µM;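 active = activation above the mean of all tested compounds plus 3 SD, computed per campaign excluding outliers beyond control limits, cut at about 13% in these data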
# PfG6PD inh = PfG6PD (Plasmodium falciparum) enzyme inhibition; AID 504690; actives 0.78% (n = 350,000); PfGluPho enzyme, NADPH resazurin-diaphorase fluorescence; inhibition, % at 20 µM;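 active = inhibition reaching at least a set limit at 20 µM in the primary screen, cut at about 59% in these data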;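 note: 0% = DMSO wells with substrate and 100% = DMSO wells lacking glucose-6-phosphate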
# Neddylation inh = blocks human cullin neddylation; AID 651699; P61081+Q13564; calls only at 25 µM; TR-FRET cullin neddylation, biochemical; actives 0.58% (n = 360,000); in the data active = inhibition above about 36%
# KLK7 act conf = proKLK7 activation, confirmation; shares compounds with proKLK7 act; purified proKLK7, EDANS-DABCYL substrate fluorescence; scaled: vehicle 0, mature enzyme 100; activation, % at 7 µM; actives 68% (n = 3,200);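 active = activation, as change over the incubation, above the mean of all tested compounds plus 3 SD, cut at about 13% in these data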
# EDANS interfere = fluorescence interference counter-screen for KLK7 activators; shares compounds with proKLK7 act; EDANS-DABCYL substrate fluorescence interference, no enzyme, 4 h; solvent 0%, active enzyme control 100%; activation, % at 7 µM; actives 80% (n = 3,200); AID 686952;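 active = activation above the all-compound mean plus 3 SD, ignoring values outside control-based bounds, cut at about 4.8% in these data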;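 note: value is the 4 h activation minus the activation read at time zero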
# EDANS interf = optically interferes with EDANS-DABCYL fluorescence, kallikrein-7 activator counter-screen; EC50, µM; AID 720493; EDANS-DABCYL peptide fluorescence interference, no enzyme; shares compounds with proKLK7 act; actives 20% (n = 250);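 active = compounds that raise the fluorescence signal in this interference counterscreen, with EC50 at or below 10 µM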;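 note: intact quenched peptide substrate alone read at 355 nm excitation and 520 nm emission; signal is fluorescence gain from T0 to T4 after four hours at room temperature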
# Starred values were filed as active, the others as inactive; i = inactive; nt = not tested or not shown; + = active, no number.
SMILES,FAS TE block,proKLK7 act,PfG6PD inh,Neddylation inh,KLK7 act conf,EDANS interfere,others
C=CCN(Cc1ccc2c(c1)OCO2)C(C#CC1CC1)C(C)C (stereo unspecified),nt,-0.1,nt,nt,nt,nt,
CCNC(=O)C1(C)CCN1CCS(=O)(=O)c1ccc(C)cc1 (stereo unspecified),-6.9,1.0,nt,i,nt,nt,
O=C(O)CCC(=O)c1ccc(C2CCCCCC2)cc1,-2.2,0.2,nt,i,nt,nt,
c1csc(CNc2nc(Oc3ccncc3)c3sccc3n2)c1,-5.5,17.1*,nt,nt,5.1,11.7*,
COc1ccc(C2CC(c3ccccc3)=NN2C(=O)COC(=O)c2cnc(Cl)c(Cl)c2)cc1 (stereo unspecified),25.4,0.6,15.4,i,nt,nt,
Nc1nc2ccccc2n1/N=C/c1ccc2c(c1)OCO2,-1.7,0.3,36.0,i,nt,nt,
C=CCn1c(=NC(=O)c2ccc(S(=O)(=O)N3CCc4ccccc4C3)cc2)sc2cc(S(N)(=O)=O)ccc21,24.7,65.8*,1.7,i,70.4*,-208.4,EDANS interf=>69.5
COc1cc2c(cc1OC)C(c1cccs1)NCC2 (stereo unspecified),-2.3,0.3,-3.6,i,nt,nt,
O=C(COc1cccc(OC(F)F)c1)Nc1ccc(SC(F)F)cc1,28.6,0.2,23.7,i,nt,nt,
Cc1ccc(NC(=O)CSCC(=O)OCc2cc(=O)oc3cc(O)ccc23)c(C)c1,-5.8,468.0*,-1.0,nt,288.3*,306.3*,
CC(C)CN1C(=O)C[C@@]2(C(=O)N(C)c3ccc(NS(=O)(=O)C4CC4)cc32)C1c1ccccc1 (stereo partly specified),nt,0.2,nt,nt,nt,nt,
O=c1cc(CN2CCOCC2)c2cc(Cl)c(O)cc2o1,-5.0,54.1*,24.1,nt,62.7*,76.9*,
O=C(Cc1cccs1)N/N=C\c1ccccc1,nt,0.0,nt,nt,nt,nt,
COc1cc(C=Nn2c(-c3n[nH]c4c3CCC4)n[nH]c2=S)ccc1OCc1ccccc1,nt,0.2,nt,nt,nt,nt,
Clc1ccc(-c2cn3cccnc3n2)cc1,-0.5,22.2*,-2.8,nt,52.8*,69.4*,
Cc1ccnc(NC(=S)NC(=O)c2cncc(Br)c2)c1,-1.3,12.9*,-1.5,i,14.4*,14.7*,
COc1ccccc1C(=O)n1ccc2ccc(-c3ccc4ccn(Cc5ccc(C#N)cc5)c4c3)cc21,nt,-0.2,nt,nt,nt,nt,
CCOC(=O)Cc1csc(NC(=O)c2cc3c(s2)CCCC3)n1,5.8,0.3,5.6,i,nt,nt,
CC1=C(C(=O)Nc2cc(C(=O)N3CCN(c4ccc(Cl)cc4)CC3)ccc2C)SCCO1,6.0,-0.3,-13.9,i,nt,nt,
CNc1ccccc1/C(O)=C(\C#N)C(=O)NCc1cccs1,nt,0.3,nt,nt,nt,nt,
COC(=O)[C@]12C[C@H](CC(=O)N3CCN(C(=O)c4ccco4)CC3)C(=O)N(Cc3ccccc3)C1=C[C@H](COCc1ccccc1)O[C@@H]2C,nt,0.6,nt,nt,nt,nt,
COc1ccc(N(CC(=O)Nc2ccc(OC)cc2OC)S(=O)(=O)c2ccccc2)cc1,38.0,0.1,4.1,i,nt,nt,
O=C(Nc1cccnc1)c1coc(=O)c2ccccc12,-3.4,460.5*,3.4,i,354.9*,343.0*,
Cc1c(O)ccc2c(CN3CCN(CCO)CC3)cc(=O)oc12,-8.0,66.2*,-12.3,nt,68.1*,69.4*,
O=C1Nc2ccccc2/C1=C/c1cnc(-c2ccccc2)[nH]1,-45.5,20.1*,7.8,i,40.0*,53.6*,
SMILES,FAS TE block,proKLK7 act,PfG6PD inh,Neddylation inh,KLK7 act conf,EDANS interfere,others
COC(=O)c1c(NC(=O)C2COc3ccccc3O2)sc2c1CCN(C(=O)OC)C2 (stereo unspecified),19.6,0.3,6.4,i,nt,nt,
CNc1ccc(-c2cccc(CO)c2)cn1,-2.6,20.0*,nt,nt,23.9*,16.2*,EDANS interf=>69.5
COc1ccccc1[C@H]1C(c2cccc(Cl)c2)=NN(c2ccccc2)[C@@H]1CO,26.9,nt,22.6,nt,nt,nt,
COc1cc(C(=O)Nc2cccc(-c3cn4cccnc4n3)c2)cc(OC)c1OC,-1.9,30.0*,4.9,nt,-9.3,-11.2,
Cn1c2ccccc2c2ncn(CCN3CCOCC3)c(=O)c21,-10.5,0.2,1.4,i,nt,nt,
O=C(NCc1ccco1)c1cc2ccc(O)cc2oc1=O,-2.4,48.5*,-6.2,nt,57.8*,70.6*,
O=C(NC1CCCCN(Cc2ccc(Cl)cc2)C1=O)c1ccc(-c2ccccc2)cc1 (stereo unspecified),nt,0.1,nt,nt,nt,nt,
CC(=O)Nc1ccc(NC(=O)COC(=O)/C=C/c2ccc3c(c2)OCO3)cc1,-2.9,-19.6,5.4,nt,nt,nt,
N#Cc1c(N)n(-c2ccc(C(=O)O)cc2)c2nc3ccccc3nc12,-5.7,68.6*,7.9,nt,78.7*,78.7*,
CCn1ccnc1CN1CCCC(C(=O)c2ccc3cc(OC)ccc3c2)C1 (stereo unspecified),1.9,35.9*,0.6,nt,-2.6,-5.8,
COC(=O)[C@]12C[C@H](CC(=O)NCc3cccc4ccccc34)C(=O)N(Cc3ccco3)C1=C[C@H](C(C)C)O[C@@H]2C1CC1,nt,0.0,nt,nt,nt,nt,
FC(F)(F)c1ccccc1Cn1ccc2ccc(-c3ccc4ccn(Cc5ccccc5)c4c3)cc21,nt,-5.4,nt,nt,nt,nt,
COc1ccc2nc3ccccc3[n+]([O-])c2c1,-23.4,27.4*,-4.5,+,32.0*,34.0*,
COc1ccc(-c2cc(-c3nnc4sc(Cc5cccs5)nn34)[nH]n2)cc1,nt,0.5,nt,nt,nt,nt,
COc1ccc2c(OC)c3ccoc3nc2c1OC,0.4,26.8*,-2.5,nt,31.2*,62.0*,
Cc1nc2ccc(NC(=O)N3CCCCC3)cc2nc1C,-6.4,34.9*,-3.1,nt,68.7*,56.9*,EDANS interf=>69.5
CCNC(=O)COC(=O)c1cc(-c2ccc(OC)cc2)nc2ccccc12,11.3,173.9*,26.0,+,208.0*,259.9*,
O=C(Oc1ccc(Br)cc1C(=S)N1CCCCC1)c1cc([N+](=O)[O-])cc([N+](=O)[O-])c1,53.4*,nt,-6.2,i,nt,nt,
c1ccc2c(c1)NC1(CCCCCC1)n1c-2nc2ccccc21,-4.2,51.7*,10.1,nt,2.5,3.4,
CCC(CC)C(=O)Nc1ccc(-c2cn3cccnc3n2)cc1,-3.2,61.5*,-3.6,nt,66.0*,64.2*,
CC1CN(Cc2c(O)ccc3c(=O)c(-c4ccccc4)coc23)CC(C)O1 (stereo unspecified),-6.5,81.8*,-15.0,nt,27.3*,25.9*,
Cc1cccc(C)c1OCc1nnc(NC(=O)CSc2ccc(Cl)cc2)s1,-6.7,-0.1,-6.7,i,nt,nt,
CC(=O)c1cc2cc(O)ccc2o1,-11.4,83.0*,7.8,nt,70.6*,64.0*,
N#Cc1c(C(F)(F)F)cc(-c2ccccc2Cl)[nH]c1=O,-1.7,9.9,-30.9,nt,nt,nt,
COc1ccc(Nc2nc(NCc3cccs3)nc3ccsc23)cc1OC,0.8,-0.1,nt,i,nt,nt,
CSc1ccc(-c2cccc3nncn23)cc1,-15.1,20.7*,nt,nt,25.7*,24.7*,
Cc1cc(=O)oc2cc(OC(=O)CCCCCN3C(=O)c4ccccc4C3=O)ccc12,27.8,63.3*,6.9,nt,405.3*,336.5*,
CC(C)[C@H](NC(=O)OC(C)(C)C)C(=O)N1CCC(Oc2cccnc2)CC1,nt,0.8,nt,nt,nt,nt,
CC(=O)Oc1ccc2cc(-c3ccccc3)c(=O)oc2c1,-6.4,216.1*,-15.0,i,564.9*,570.3*,

# Screens as filed in PubChem BioAssay.
